Data as given in PubChem BioAssay (EPA / NIEHS).
Calls of active or inactive are those of the source. How the source made its calls: active means hit-call score of the fitted dose curve at least 0.9, where 1 is the maximum; inactive means score below 0.9.

Experiments:
[1] = ATG_CRE_CIS: Attagene CIS-FACTORIAL HepG2 Assay for human cAMP Responsive Element (CRE) binding protein 3 (AID 2282926); conditions: HepG2 CRE cis-reporter, Attagene multiplexed mRNA; actives raise or lower the signal
Summary of the method: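 Assay format: transient reporter transfection of HepG2, 24 h treatment, total RNA isolation with DNase I step. Reporter abundance read by fluorescence after PCR and capillary separation; DMSO-normalised gain or loss fitting.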

[2] = target: CCAAT/enhancer-binding protein beta (Homo sapiens) (UniProt P17676); assay: ATG_C_EBP_CIS: Attagene CIS-FACTORIAL HepG2 Assay for human CCAAT/Enhancer Binding Protein (C/EBP) beta (AID 2282927); conditions: HepG2 Attagene cis-factorial transcription factor reporter; actives raise or lower the signal
Summary of the method: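 Transiently transfected HepG2 (MRTU library, endogenous TF-driven promoters); 24 h dosing; total RNA → oligo(dT) RT → PCR → 6-FAM primer extension → HpaI digest → CE; fit bidirectionally vs DMSO.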

[3] = ATG_CMV_CIS: Attagene CIS-FACTORIAL HepG2 Assay for human CMV (Internal Marker) (AID 2282928); conditions: HepG2 CMV promoter reporter, transcription factor profiling; actives raise or lower the signal;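 further: endpoint acts as a background internal control marker rather than a target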
Summary of the method: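 Readout: fluorescent reporter cDNA fragments separated by capillary electrophoresis after RT-PCR and HpaI cut. Cells: HepG2 carrying transfected cis-promoter reporter constructs, dosed 24 h. Endpoint serves as background internal-marker control, fit bidirectionally versus DMSO.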

[4] = ATG_DR4_LXR_CIS: Attagene CIS-FACTORIAL HepG2 Assay for human Liver X Receptor (LXR), DR4 submotif (AID 2282929); conditions: HepG2 Attagene DR4 cis-reporter, mRNA transcription; actives raise or lower the signal
Summary of the method: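 DR4 cis-reporter in HepG2, 24 h exposure. Detection: RT-PCR, 6-FAM labelling, CE fragment analysis. Endpoint fitted bidirectionally, DMSO = baseline.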

[5] = target: Aryl hydrocarbon receptor (Homo sapiens) (UniProt P35869); assay: ATG_Ahr_CIS: Attagene CIS-FACTORIAL HepG2 Assay for human Aryl Hydrocarbon Receptor (Ahr) (AID 2282930); conditions: HepG2 AhR cis-factorial reporter transcription; actives raise or lower the signal
Summary of the method: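 Read-out: reporter mRNA quantified by RT-PCR with fluorescent primer extension and capillary electrophoresis. Human HepG2 liver cells carried transfected cis-promoter reporter units and were exposed to chemical for 24 h; gain or loss fitted relative to DMSO.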

[6] = ATG_AP_2_CIS: Attagene CIS-FACTORIAL HepG2 Assay for human Activator Protein 2 (AP-2) (AID 2282932); conditions: HepG2 AP-2 cis-reporter, Attagene transcription factor profiling; actives raise or lower the signal
Summary of the method: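 Read-out: fluorescent reporter mRNA via RT-PCR and capillary electrophoresis, 24 h post-dose in transiently transfected HepG2. Endogenous factors drive cis-promoter reporters; gain or loss of signal fitted bidirectionally against DMSO.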

[7] = ATG_BRE_CIS: Attagene CIS-FACTORIAL HepG2 Assay for human Bone Morphogenetic Protein (BMP) Response Element (BRE) (AID 2282933); conditions: HepG2 BMP response element reporter, Attagene transcription factor profiling; actives raise or lower the signal
Summary of the method: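 Read-out: reporter mRNA induction quantified by RT-PCR and capillary electrophoresis after 24 h chemical exposure of transfected HepG2 cells. Endogenous factor activity on the BMP response element; gain or loss fitted against DMSO baseline.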

[8] = target: Retinoic acid receptor alpha (Homo sapiens) (UniProt P10276); assay: ATG_DR5_RAR_CIS: Attagene CIS-FACTORIAL HepG2 Assay for human Retinoic Acid Receptor Alpha (RARE), DR5 submotif (AID 2282934); conditions: HepG2 Attagene cis-factorial RARE DR5 reporter, mRNA; actives raise or lower the signal;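 on AC50: reporter responds to endogenous RAR alpha beta and gamma in HepG2 not RARA alone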
Summary of the method: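 Read-out: DR5-driven reporter transcript measured by RT-PCR, 6-FAM primer extension, HpaI digest and capillary electrophoresis. Human HepG2 liver cells carry transiently transfected cis-element reporter constructs; dosing lasts 24 h. Gain or loss of signal fitted against DMSO baseline.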

[9] = target: Transcription factor E2F1 (Homo sapiens) (UniProt Q01094); assay: ATG_E2F_CIS: Attagene CIS-FACTORIAL HepG2 Assay for human E2F Transcription Factor 1 (AID 2282935); conditions: HepG2 Attagene cis-reporter, E2F reporter RNA transcripts; actives raise or lower the signal
Summary of the method: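 Transient MRTU transfection of HepG2; 24 h compound exposure; RNA → oligo(dT) RT → PCR → FAM label → HpaI cut → CE fluorescence. Gain/loss of signal fit against DMSO.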

[10] = ATG_E_Box_CIS: Attagene CIS-FACTORIAL HepG2 Assay for human Enhancer Box (E-box) (AID 2282936); conditions: HepG2 E-box cis-reporter transcription, actives raise or lower the signal
Summary of the method: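 Transiently transfected HepG2, endogenous TF-driven reporters, 24 h dosing. Readout: RT-PCR plus capillary electrophoresis of fluorescent reporter fragments. Gain or loss of signal fitted bidirectionally against DMSO baseline.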

[11] = ATG_M_61_CIS: Attagene CIS-FACTORIAL HepG2 Assay for M61 Transcription Factor (Internal Marker) (AID 2282937); conditions: HepG2 Attagene CIS-FACTORIAL M61 internal marker reporter; actives raise or lower the signal
Summary of the method: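 Background-control endpoint: HepG2 cells with cis-regulated reporter constructs, 24 h exposure, reporter mRNA detected via fluorescent primer extension and capillary electrophoresis; values from bidirectional fitting with DMSO baseline.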

[12] = ATG_EGR_CIS: Attagene CIS-FACTORIAL HepG2 Assay for human Early Growth Response 1 (EGR1) (AID 2282938); conditions: HepG2 Attagene CIS-FACTORIAL EGR reporter mRNA; actives raise or lower the signal
Summary of the method: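 Endpoint derived by bidirectional fitting versus DMSO vehicle. Method: cis-promoter reporter units transfected into HepG2, 24 h dosing, RNA isolation, RT-PCR with 6-FAM primer extension and HpaI digestion, then capillary electrophoresis fluorescence detection.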

[13] = ATG_M_19_CIS: Attagene CIS-FACTORIAL HepG2 Assay for M19 Transcription Factor (Internal Marker) (AID 2282939); conditions: HepG2 Attagene CIS-FACTORIAL M19 internal marker reporter; actives raise or lower the signal
Summary of the method: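 Readout: fluorescent reporter-transcript fragments by capillary electrophoresis after RT-PCR. Human HepG2 liver cells carried transfected MRTU constructs reporting endogenous transcription-factor activity; exposure 24 h. Gain or loss of signal fitted relative to DMSO.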

[14] = ATG_ERE_CIS: Attagene CIS-FACTORIAL HepG2 Assay for Estrogen Response Element (ERE) (AID 2282940); conditions: HepG2 ERE cis-reporter, Attagene RNA transcript; actives raise or lower the signal
Summary of the method: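 Readout: reporter mRNA induction by RT-PCR, FAM-labelled primer extension, HpaI digestion and capillary electrophoresis, 24 h after dosing transfected HepG2 cells. Endogenous transcription factors act on cis-element-regulated reporters. Gain or loss fitted against DMSO.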

[15] = ATG_Ets_CIS: Attagene CIS-FACTORIAL HepG2 Assay for human Erythroblast Transformation Specific (ETS) (AID 2282941); conditions: HepG2 ETS cis-reporter transcription, actives raise or lower the signal
Summary of the method: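 RT-PCR/capillary electrophoresis fluorescence read-out of reporter mRNA; HepG2 transient multi-reporter transfection; 24 h compound exposure; gain or loss of signal fitted bidirectionally relative to DMSO.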

[16] = ATG_FoxO_CIS: Attagene CIS-FACTORIAL HepG2 Assay for human Forkhead box O (FoxO) (AID 2282943); conditions: HepG2 Attagene cis-reporter, FoxO element, mRNA; actives raise or lower the signal
Summary of the method: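 Read-out: fluorescence of 6-FAM-labelled reporter cDNA fragments resolved by capillary electrophoresis. Transiently transfected HepG2 cells were dosed for 24 h; activity fitted in both directions relative to DMSO controls.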

[17] = ATG_GLI_CIS: Attagene CIS-FACTORIAL HepG2 Assay for human Zinc Finger Protein GLI1 (AID 2282945); conditions: HepG2, Attagene cis-factorial reporter mRNA, GLI element; actives raise or lower the signal
Summary of the method: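 Transiently transfected HepG2 cells report endogenous transcription factor activity via cis-element-driven reporter units. After 24 h compound exposure, reporter mRNA was measured by RT-PCR with capillary electrophoresis; bidirectional fitting against DMSO baseline.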

[18] = target: Hepatocyte nuclear factor 3-beta (Homo sapiens) (UniProt Q9Y261); assay: ATG_FoxA2_CIS: Attagene CIS-FACTORIAL HepG2 Assay for human Forkhead box A2 (FOXA2) (AID 2282942); conditions: HepG2 cis-reporter transcription factor activity, 24 h; actives raise or lower the signal
Summary of the method: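 Measured: reporter mRNA induction or loss in HepG2 transiently carrying multiple cis-regulated reporter units, 24 h after dosing. Quantified by RT-PCR plus capillary electrophoresis, normalised to DMSO.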

[19] = ATG_GATA_CIS: Attagene CIS-FACTORIAL HepG2 Assay for human GATA Binding Protein (AID 2282944); conditions: HepG2 GATA cis-element reporter, Attagene multiplex mRNA; actives raise or lower the signal
Summary of the method: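 Read-out: fluorescent reporter mRNA fragments resolved by capillary electrophoresis after RT-PCR. Human liver HepG2 cells carried transiently transfected cis-regulated reporter constructs; chemicals incubated 24 h; gain or loss of signal fitted relative to DMSO.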

[20] = ATG_AP_1_CIS: Attagene CIS-FACTORIAL HepG2 Assay for human Activator Protein 1 (AP-1) (AID 2282931); conditions: HepG2 Attagene cis-factorial AP-1 reporter mRNA; actives raise or lower the signal
Summary of the method: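 Cis-regulated reporter units transiently expressed in HepG2 report endogenous transcription-factor activity. Signal: reporter mRNA at 24 h, via RT-PCR and fluorescent capillary electrophoresis. Endpoint derived by bidirectional fitting, DMSO as negative control.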

Measured: AC50

Transcription factor E2F1 (Homo sapiens), sequence (Q01094 whole entry, looked up): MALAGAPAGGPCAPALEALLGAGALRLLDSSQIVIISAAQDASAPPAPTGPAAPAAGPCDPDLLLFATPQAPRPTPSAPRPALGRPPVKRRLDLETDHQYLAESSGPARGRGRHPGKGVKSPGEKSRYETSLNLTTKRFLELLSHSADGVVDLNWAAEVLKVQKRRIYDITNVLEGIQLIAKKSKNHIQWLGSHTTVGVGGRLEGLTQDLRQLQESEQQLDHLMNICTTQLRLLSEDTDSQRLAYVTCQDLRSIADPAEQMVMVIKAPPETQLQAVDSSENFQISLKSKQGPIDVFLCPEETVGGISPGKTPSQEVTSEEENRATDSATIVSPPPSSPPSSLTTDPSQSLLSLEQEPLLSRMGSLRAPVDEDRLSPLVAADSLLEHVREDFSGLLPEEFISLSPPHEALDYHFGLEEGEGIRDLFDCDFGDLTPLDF
Retinoic acid receptor alpha (Homo sapiens), sequence (P10276 whole entry, looked up): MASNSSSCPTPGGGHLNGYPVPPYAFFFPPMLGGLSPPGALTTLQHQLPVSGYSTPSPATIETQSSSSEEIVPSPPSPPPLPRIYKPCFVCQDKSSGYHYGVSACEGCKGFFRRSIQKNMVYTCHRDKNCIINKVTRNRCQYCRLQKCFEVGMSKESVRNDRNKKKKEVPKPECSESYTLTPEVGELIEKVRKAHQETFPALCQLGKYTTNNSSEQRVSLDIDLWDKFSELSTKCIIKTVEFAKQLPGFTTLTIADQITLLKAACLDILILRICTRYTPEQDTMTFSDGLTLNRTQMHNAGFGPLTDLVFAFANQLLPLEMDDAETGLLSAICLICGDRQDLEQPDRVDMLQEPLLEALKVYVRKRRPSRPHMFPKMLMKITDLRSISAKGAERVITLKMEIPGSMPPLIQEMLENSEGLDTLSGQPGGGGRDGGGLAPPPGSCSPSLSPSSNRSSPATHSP
CCAAT/enhancer-binding protein beta (Homo sapiens), sequence (P17676 whole entry, looked up): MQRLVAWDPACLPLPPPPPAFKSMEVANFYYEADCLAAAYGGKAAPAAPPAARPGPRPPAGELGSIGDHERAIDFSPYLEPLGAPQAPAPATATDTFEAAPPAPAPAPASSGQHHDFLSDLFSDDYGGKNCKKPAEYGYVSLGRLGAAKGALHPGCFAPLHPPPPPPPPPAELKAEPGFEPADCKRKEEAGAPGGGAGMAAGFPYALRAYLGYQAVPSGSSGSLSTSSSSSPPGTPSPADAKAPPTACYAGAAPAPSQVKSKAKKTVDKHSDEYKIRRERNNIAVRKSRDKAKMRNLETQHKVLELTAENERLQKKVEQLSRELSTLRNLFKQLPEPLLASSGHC
Hepatocyte nuclear factor 3-beta (Homo sapiens), sequence (Q9Y261 whole entry, looked up): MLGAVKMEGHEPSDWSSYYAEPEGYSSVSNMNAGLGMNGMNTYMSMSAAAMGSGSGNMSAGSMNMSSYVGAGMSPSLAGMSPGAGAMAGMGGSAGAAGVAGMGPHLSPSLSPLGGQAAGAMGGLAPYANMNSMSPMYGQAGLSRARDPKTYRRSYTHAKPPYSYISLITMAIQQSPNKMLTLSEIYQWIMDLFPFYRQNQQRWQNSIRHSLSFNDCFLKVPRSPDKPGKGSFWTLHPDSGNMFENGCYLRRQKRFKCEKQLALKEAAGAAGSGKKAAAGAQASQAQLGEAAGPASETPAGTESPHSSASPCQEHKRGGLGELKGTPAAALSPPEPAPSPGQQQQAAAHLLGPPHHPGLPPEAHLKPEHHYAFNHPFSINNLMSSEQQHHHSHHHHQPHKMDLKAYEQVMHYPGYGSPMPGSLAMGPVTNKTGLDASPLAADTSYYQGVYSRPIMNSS
Aryl hydrocarbon receptor (Homo sapiens), sequence (P35869 whole entry, looked up): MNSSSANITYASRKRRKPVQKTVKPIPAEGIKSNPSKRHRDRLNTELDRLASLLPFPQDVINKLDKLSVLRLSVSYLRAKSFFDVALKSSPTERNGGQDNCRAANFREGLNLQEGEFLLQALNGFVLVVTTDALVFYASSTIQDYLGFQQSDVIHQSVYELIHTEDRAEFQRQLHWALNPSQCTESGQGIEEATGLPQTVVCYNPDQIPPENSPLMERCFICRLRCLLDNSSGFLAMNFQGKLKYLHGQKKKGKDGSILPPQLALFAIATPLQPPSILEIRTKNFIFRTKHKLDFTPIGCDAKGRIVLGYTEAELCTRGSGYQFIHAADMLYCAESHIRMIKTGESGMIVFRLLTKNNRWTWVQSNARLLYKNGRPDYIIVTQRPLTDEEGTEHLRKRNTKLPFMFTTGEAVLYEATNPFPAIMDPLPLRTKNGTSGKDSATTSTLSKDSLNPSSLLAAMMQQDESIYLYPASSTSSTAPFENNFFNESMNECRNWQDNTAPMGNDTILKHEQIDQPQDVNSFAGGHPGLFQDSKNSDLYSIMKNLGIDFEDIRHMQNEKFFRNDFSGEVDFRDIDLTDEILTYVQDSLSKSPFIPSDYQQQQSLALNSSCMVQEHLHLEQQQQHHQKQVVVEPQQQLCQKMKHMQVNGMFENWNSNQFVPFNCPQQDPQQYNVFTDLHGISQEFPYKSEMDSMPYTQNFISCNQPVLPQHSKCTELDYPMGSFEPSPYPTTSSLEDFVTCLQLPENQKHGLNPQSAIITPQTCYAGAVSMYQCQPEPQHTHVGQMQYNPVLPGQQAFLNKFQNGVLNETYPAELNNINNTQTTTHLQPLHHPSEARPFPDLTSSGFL

CCCCCCCCCCc1ccccc1
active: [8] 84.7 µM
not listed: [18] | [19] | [20]
inactive: all other assays above

CCCCC(CC)COC(=O)c1ccccc1 (stereo not given)
active: [14] 37.3 µM
not listed: [6] | [8] | [20]
inactive: all other assays above

O=C1c2cccc(O)c2C(=O)c2c(O)cc(CO)cc21
active: [3] 11.3 µM | [20] 32.5 µM | [10] 2.41 µM | [14] 4.22 µM
not listed: [5]
inactive: all other assays above

O=C(OCC1CCC2OC2C1)C1CCC2OC2C1 (stereo not given)
not listed: [5] | [17] | [18]
inactive: all other assays above
